The list is not random: actives were taken first. Their share in the collection is about 32%.
PostGolgi yeast: phenotypic screen on post-Golgi transport, primary screen. post-Golgi transport phenotypic cell assay. inhibition, % at 10 µM. hit rate 0.9% among 98,000. AID 739, 2007;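 note: yeast cells grown in 1536-well plates; yeast grown about 18 h at 30C before absorbance read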
CYP2C9 activ: human CYP2C9 activators, primary screen, biochemical, luminescence; Cytochrome P450 2C9 (Homo sapiens), P11712; recombinant CYP2C9, luciferin-H conversion; active compounds read high; factor 1 = untreated enzyme, 0 = blocked; activation factor at 5 µM; hit rate 1.4% among 96,000;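 active = activation factor of 2 or more for CYP2C9 at a 5 µM dose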;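 note: 0 = sulfaphenazole-blocked wells and 1 = vehicle-only wells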
CYP2C9 inh: blockers of cytochrome P450 2C9 activity – biochemical, luminescence, ADME assay, primary screen. P11712. CYP2C9 Supersomes, luciferin-H conversion. inhibition, % at 5 µM. hit rate 20% among 96,000. AID 777, 2007;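 active = blocking of liver enzyme CYP2C9 beyond about 50% at 5 µM, limit read from the data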
PostGolgi ctrl: growth inhibition of yeast control strain, primary screen, counter-screen for post-Golgi transport modulator project | inhibition, % at 10 µM | efflux-deficient yeast background strain, growth absorbance A615, 16 h | AID 738, 2007 | hit rate 5% among 98,000
CYP2C19 inhib: blockers of cytochrome P450 2C19 activity – biochemical, luminescence, ADME assay, primary screen. P33261. CYP2C19 Supersomes, luciferin-H EGE luminescence, 30 min. inhibition, % at 5 µM. hit rate 21% among 96,000;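 active = CYP2C19 inhibition above a set limit at 5 µM in the primary screen, cut at about 50% in these data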;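 note: plate controls were negative control wells for no effect and 2.5 mM tranylcypromine positive control for full effect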
Target sequence (P33261 whole entry, looked up): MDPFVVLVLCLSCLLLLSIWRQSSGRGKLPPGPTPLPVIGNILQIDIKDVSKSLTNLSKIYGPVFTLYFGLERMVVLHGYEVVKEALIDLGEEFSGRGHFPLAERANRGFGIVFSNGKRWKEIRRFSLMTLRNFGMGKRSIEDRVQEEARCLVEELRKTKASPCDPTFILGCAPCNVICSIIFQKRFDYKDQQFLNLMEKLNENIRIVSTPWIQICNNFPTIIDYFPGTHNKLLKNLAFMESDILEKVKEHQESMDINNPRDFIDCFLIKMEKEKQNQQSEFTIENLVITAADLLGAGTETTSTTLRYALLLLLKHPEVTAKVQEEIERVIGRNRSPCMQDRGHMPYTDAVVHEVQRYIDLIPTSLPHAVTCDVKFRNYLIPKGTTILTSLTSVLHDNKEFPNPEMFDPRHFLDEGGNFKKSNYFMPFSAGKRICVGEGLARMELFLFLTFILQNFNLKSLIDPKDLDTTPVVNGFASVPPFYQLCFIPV
CYP2C19 act: human CYP2C19 activators, primary screen, biochemical, luminescence | recombinant CYP2C19, luciferin-H EGE luminescence; active compounds read high; 0 = fully inhibited enzyme, 1 = untreated enzyme | activation factor at 5 µM | 96,000 tested, under 10 active;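 active = activation factor of at least 2 at 5 µM in the primary screen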;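 note: 0 = wells with 2.5 mM tranylcypromine and 1 = vehicle-only wells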
The depositor's hits bear a star; · = not tested or not shown. Cut-off read from the data, not from the text of the source, unless noted: active = inhibition above about 30%; inactive = the rest.

SMILES | PostGolgi yeast | CYP2C9 activ | CYP2C9 inh | PostGolgi ctrl | CYP2C19 inhib | CYP2C19 act
O=C(c1ccccc1F)N1CCN=C1SCc1cccnc1 | -13 | 0.5 | 50 | 12 | 82* | 0.2
CN(c1ccccc1)S(=O)(=O)c1cccc(C(=O)N2CCN(c3ccccn3)CC2)c1 | -7 | 0.1 | 88* | 27 | 79* | 0.2
Cc1cccc(-n2nnc(C(=O)NC3CCCc4ccccc43)c2N)c1 (stereo not given) | -1 | 1.6 | -65 | 17 | 15 | 0.8
COCCNc1oc(-c2ccccc2Cl)nc1C#N | -1 | 0.3 | 69* | 12 | 88* | 0.1
Cc1cc(C)c(NC(=O)CN(c2ccccc2)S(=O)(=O)N(C)C)c(C)c1 | 3 | 0.7 | 31 | 7 | 42 | 0.6
CCOc1cc(NC(=O)c2ccccc2C)c(OCC)cc1NC(=O)C1=Cc2ccccc2OC1 | -1 | 0.9 | 12 | 1 | 14 | 0.9
Cc1ccc(-c2nnc(N3CCN(C(=O)CSc4ncn[nH]4)CC3)c3ccccc23)cc1 | 5 | 0.4 | 64* | -3 | 70* | 0.3
CCn1c(=O)c2c(n3cnnc13)-c1ccccc1CC21CCCCC1 | 28 | 0.7 | 27 | 56* | 16 | 0.8
O=C(NCCc1nc2ccccc2[nH]1)c1ccc(F)cc1 | -9 | 0.5 | 51* | 11 | 88* | 0.1
Cc1cc(C)n2nc3nc(N4CCCCC4)nc(-c4ccco4)c3c2n1 | 3 | 1 | 3 | 11 | 11 | 0.9
O=C(NCCCNC(=O)C(F)(F)C(F)F)C(F)(F)C(F)F | 11 | 0.8 | 16 | -3 | 10 | 0.9
COc1ccc(CNC(=O)c2cnc3n(c2=O)CCS3)cc1 | 4 | 0.9 | 10 | 18 | 23 | 0.8
O=C(c1ccc(Br)o1)N1CCN(c2ccc(F)cc2)CC1 | 7 | 0.8 | 24 | 30 | 95* | 0.1
CC(C)CC(c1nnnn1C1CCCCC1)N1CCN(c2ncccn2)CC1 (stereo not given) | 53* | 0 | 96* | 84* | 88* | 0.1
O=C(CCc1nc(-c2cccs2)no1)NCc1ccc(F)cc1Cl | 4 | 0.3 | 66* | 14 | 87* | 0.1
Cc1ccccc1Cn1nc(C)c(NC(=O)c2noc3c2CCc2ccccc2-3)c1C | 25 | 0.2 | 79* | 38* | 58* | 0.4
CCOC(=O)C(C(=O)Nc1ccccn1)C1CCCCC1 (stereo not given) | 0 | 0.6 | 41 | -1 | 16 | 0.8
CCOC(=O)CSc1nc2ccccc2c(=O)n1CCCCCC(=O)NCc1ccco1 | -1 | 0 | 97* | 5 | 60* | 0.4
Cc1cc(NCc2ccc(F)cc2Cl)n2nnnc2n1 | 1 | 0.8 | 17 | 11 | 7 | 0.9
C=Cn1c(N2CCOCC2)nc2c1c(=O)[nH]c(=O)n2C | 16 | 1.1 | -10 | 11 | -11 | 1.1
Cc1cc(C)cc(-n2nnc(C(=O)NCc3ccc4c(c3)OCO4)c2N)c1 | -3 | · | · | 31* | · | ·
CCCc1nc(NCc2ccccn2)c2nnn(Cc3ccccc3F)c2n1 | 4 | 0.9 | 9 | 100* | 31 | 0.7
Cc1c(C(=O)O)sc2ncnc(N3CCCCC3C)c12 (stereo not given) | 11 | 0.9 | 8 | -1 | -4 | 1
O=C(COC(=O)c1ccc(S(=O)(=O)N2CCOCC2)cc1)Nc1nc(-c2ccccc2)cs1 | 3 | 1.2 | -16 | 2 | -14 | 1.1
COc1cc(OC)cc(C(=O)NCCN2CCOCC2)c1 | 4 | 1.2 | -15 | -6 | 2 | 1
SMILES | PostGolgi yeast | CYP2C9 activ | CYP2C9 inh | PostGolgi ctrl | CYP2C19 inhib | CYP2C19 act
CCNC(=S)N/N=C/c1ccc(OCC(=O)Nc2ccc(C)cc2)cc1 | -2 | 1 | 2 | 4 | 2 | 1
CC(C)OC(=O)CN1C(=O)C(C)(C)Oc2ccc(C(=O)NC3CC3)cc21 | -6 | 0.7 | 34 | -1 | 12 | 0.9
Cc1cc(-c2nnc3sc(-c4ccc(Cl)cc4Cl)nn23)n[nH]1 | 10 | 1 | 2 | 3 | 8 | 0.9
O=C(CC1Sc2ccccc2NC1=O)Nc1cccc(-c2nnc3n2CCCCC3)c1 (stereo not given) | 5 | · | · | 9 | · | ·
COC(=O)c1ccccc1NC(=S)NC(NC(=O)c1ccco1)C(Cl)(Cl)Cl (stereo not given) | 14 | 0.1 | 88* | 21 | 42 | 0.6
CN1CCOc2cc(S(=O)(=O)Nc3ccc(F)cc3)ccc21 | -1 | 0.4 | 60* | 2 | 87* | 0.1
CS(=O)(=O)N1CCCC(C(=O)NCCCN2CCN(Cc3ccccc3)CC2)C1 (stereo not given) | 3 | 0.4 | 59* | 7 | 3 | 1
COc1cccc(NC(=O)CN(C)C(=O)c2ccc3ccccc3c2)c1 | 2 | 1.6 | -55 | 17 | 24 | 0.8
N#Cc1c(C(F)(F)F)cc(-c2ccc(Cl)cc2)[nH]c1=O | 5 | 0.4 | 55* | 20 | 0 | 1
O=C1CCCN1CCNC(=S)Nc1ccccc1 | 0 | 0.5 | 52* | 14 | 19 | 0.8
CCc1nc(NCCN2CCOCC2)c2oc3ccccc3c2n1 | -1 | 0.6 | 37 | -3 | 57* | 0.4
CCCCOc1ccc(/C=N/NC(=O)c2csc(C)c2C)cc1 | -2 | 0.4 | 60* | 35* | 65* | 0.3
COC(=O)c1ccc(NS(=O)(=O)c2ccc3c(c2)oc(=O)n3C)cc1 | -2 | 0.1 | 90* | 25 | 89* | 0.1
CCOC(=O)c1nnn(-c2nonc2N)c1CSc1ccccn1 | -6 | 0.4 | 56* | 8 | 20 | 0.8
COc1cc(NC(=O)Cn2c(-c3cncs3)nc3ccccc32)cc(OC)c1OC | 7 | 0.4 | 56* | 6 | 30 | 0.7
CCOC(=O)c1sc2ncnc(NCC(c3cccs3)N(C)C)c2c1C (stereo not given) | -5 | 0.9 | 9 | 20 | 58* | 0.4
Clc1ccc(CON/C=N/c2ncnc3sccc23)c(Cl)c1 | -7 | 0.8 | 22 | 17 | 15 | 0.8
CC(C)(C)OC(=O)N1CCC[C@H]1c1nnc(SCc2c(F)cccc2Cl)o1 | -3 | 0.2 | 76* | 15 | 45 | 0.6
OCCN(CCO)c1ncnc2c1oc1ccc(Br)cc12 | -4 | 0.7 | 25 | -7 | -9 | 1.1
CCOC(=O)c1sc2ncn(C(C)C(=O)OCC)c(=O)c2c1C (stereo not given) | 0 | 0.3 | 75* | 3 | 81* | 0.2
